tim23-1 inh: tim23-1 yeast growth inhibition; S. cerevisiae tim23-1 growth, BacTiter-Glo luminescence, 24 h; inhibition, % at 20 µM; 330,000 tested, 1.3% active; AID 463212;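 active = growth inhibition of the mutant yeast at or above 50%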;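 also: temperature-sensitive mutant grown at 25 °C; plate controls were DMSO-treated mutant yeast for no effect and medium wells lacking yeast for full effect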
PfHsp90 set2: growth inhibition of yeast expressing Plasmodium Hsp90 | S. cerevisiae expressing PfHsp90, BacTiter-Glo ATP, 48 h; yeast lacking PDR1 and PDR3 efflux regulators | inhibition, % at 9.4 µM | 310,000 tested, 0.32% active | AID 504621;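 active = every replicate shows inhibition above about 80%, whatever the replicate mean, limit read from the data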;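 also: 0% = DMSO neutral controls and 100% = 20 µM radicicol positive controls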
V-ATPase pHluor: alters yeast V-ATPase proton transport; response, % at 10 µM; S. cerevisiae, pHLuorin cytosolic pH fluorescence; 350,000 tested, 0.37% active; in the data active = response mostly above about 7.3%, no sharp cut-off; inactive = mostly below about 5.4%; also: actives read high
TIM10 inh: growth inhibitors of TIM10 yeast strain | inhibition, % at 10 µM | 330,000 tested, 1.4% active | S. cerevisiae TIM10 strain growth, BacTiter-Glo luminescence, 24 h | AID 463195;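 active = inhibition of 40% or more at the single tested concentration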;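 also: wild-type TIM10 isogenic control strain grown at permissive 25 °C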
tim10-1 inh: growth inhibitors of tim10-1 mutant yeast; S. cerevisiae tim10-1 ts strain growth, BacTiter-Glo, 24 h; inhibition, % at 20 µM; 330,000 tested, 2.2% active; AID 463190;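 active = inhibition of at least 40%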;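 also: mutant grown at 25 °C; 0% = DMSO wells with yeast and 100% = wells holding no yeast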
SKKanGAS inh: SKKanGAS growth inhibition; S. pyogenes SKKanGAS, kanamycin growth, BacTiter-Glo, 6 h; inhibition, % at 7.5 µM; 300,000 tested, 1.3% active; AID 1662;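 active = mean replicate score, as percent of positive control median, at least 50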;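 also: strain carries kanamycin resistance gene driven by streptokinase promoter and grows in 40 µg/ml kanamycin; loss of luminescence reflects streptokinase promoter inhibition or plain growth inhibition; 0% = median of DMSO wells and 100% = positive control at its reference dose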
tim23-1 confirm: confirmation of tim23-1 mutant yeast growth inhibitors; AID 463218; inhibition, % at 20 µM; S. cerevisiae tim23-1 growth, BacTiter-Glo luminescence, 24 h; 4,400 tested, 83% active; shares compounds with tim23-1 inh;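 active = inhibition above about 39% in either of two replicate wells at 20 µM, limit read from the data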;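 also: temperature-sensitive tim23-1 mutant grown at 25 °C; 0% = DMSO wells with yeast and 100% = medium wells without yeast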
* marks the source's active call; other numbers are inactive results; . = no result shown. Most compounds without a hit are left out; they make up all but 4.6% or so of the library.

SMILES	tim23-1 inh	PfHsp90 set2	V-ATPase pHluor	TIM10 inh	tim10-1 inh	SKKanGAS inh	tim23-1 confirm
CC1CC(NC(=O)c2c(O)nc3sccn3c2=O)CC(C)(C)C1 (stereo not drawn)	64.2*	-63.5	1.1	-2.3	-15.4	50.1*	-11.5
COc1ccc(CN2CCN(C(=O)c3cccc4ccccc34)CC2)cc1Br	50.2*	-12.4	-0.2	4.0	-7.1	3.7	19.1
Cc1cc(C)cc(C(=O)OCC(=O)NC2CCCC2)c1	5.0	-30.3	-0.1	0.7	8.7	-2.0	.
CCn1c(-c2csc3c2CCCC3)n[nH]c1=S	34.7	3.8	3.5	34.1	29.4	3.6	.
COc1ccc(-c2coc3cc(OC(C)=O)c(OC)cc3c2=O)cc1	53.2*	-11.1	-3.1	19.5	4.5	.	28.4
CCc1ccc(OCCNc2cc(N3CCNC(C)C3)ccc2[N+](=O)[O-])cc1 (stereo not drawn)	56.8*	4.3	1.8	17.6	27.1	.	58.8*
Cc1cc(N2CCCCCC2)n2nc(C)c(-c3ccccc3)c2n1	56.5*	-0.7	2.2	37.5	30.4	5.1	51.4*
O=C(O)c1cc(/C=C/c2ccc(N3CCOCC3)cc2)nc2ccccc12	52.4*	.	-3.2	16.9	32.3	.	40.6*
N#Cc1ccc(OCC(=O)NNC(=S)NC(=O)C2CC2)cc1	9.2	-21.3	1.2	-0.7	8.4	.	.
CCOC(=O)c1nnsc1NC(=O)Nc1ccc(OC)cc1	83.6*	-6.4	-1.1	8.4	-14.2	5.8	1.9
CCc1ccc(C(C)(O)C(CN2CCOCC2)c2ccccc2)cc1 (stereo not drawn)	37.3	14.9	-0.3	19.9	5.1	-1.7	.
O=C(NCC1CCCO1)c1cnn2c(C(F)F)cc(C3CC3)nc12 (stereo not drawn)	2.1	9.6	2.6	4.2	-0.5	0.0	.
CCOC(=O)NNc1ccc2nonc2c1[N+](=O)[O-]	55.7*	-4.7	12.2	31.3	19.9	11.2	69.2*
O=C(Nc1ccc(Cl)cc1)Nc1ccccc1Sc1ncc([N+](=O)[O-])s1	53.6*	-17.6	0.3	4.9	-12.6	31.1	71.7*
CCC(=O)Nc1sc2c(c1C#N)CCC2	5.3	-41.1	2.6	-1.2	6.0	6.8	.
O=C(COCc1ccccc1)N[C@@H]1c2ccccc2CC[C@H]1OCc1ccccc1	52.2*	15.1	-2.3	16.8	25.1	.	38.2
CC(=O)c1c(COC(=O)c2ccc(C)cc2)nc2ccccc2[n+]1[O-]	7.1	.	1.9	-2.0	-19.4	46.5	.
Cc1ccc(S(=O)(=O)CCC(=O)N(Cc2nnc(-c3ccc(Cl)cc3)o2)C2CC2)cc1	38.5	.	-4.7	14.7	28.5	.	.
CCC(C)(C)N(C(=O)CCC(=O)Nc1cc(C)on1)C(C(=O)NC(C)(C)C)c1ccc(OC)cc1 (stereo not drawn)	-0.2	-7.3	1.5	6.8	7.8	-3.1	.
COc1cccc(N2CCN(C(=O)c3ccc4nc(N5CCCCC5)sc4c3)CC2)c1	24.9	4.7	1.1	9.4	39.8	-0.7	.
O=C(Nc1ccc(F)c(Cl)c1)c1cncs1	24.8	-5.8	-2.0	-18.7	18.4	-3.3	.
O=C(COC(=O)c1ccco1)c1ccc(Cl)cc1	11.9	8.7	-7.1	4.0	17.8	4.9	.
Cc1ccc(S(=O)(=O)N2CCOCC2)cc1C(=O)NCCN1C(=O)S/C(=C\c2ccccc2Cl)C1=O	4.0	13.9	0.3	25.4	16.8	-5.2	.
CCOc1c2ccoc2nc2c(OC)c(OC)ccc12	61.3*	31.4	0.6	34.3	27.2	-0.7	64.7*
O=C(O)C(Oc1ccc2ccccc2c1)c1ccccc1 (stereo not drawn)	97.2*	9.0	-0.1	3.6	-16.1	-12.1	7.7
SMILES	tim23-1 inh	PfHsp90 set2	V-ATPase pHluor	TIM10 inh	tim10-1 inh	SKKanGAS inh	tim23-1 confirm
COc1ccccc1NC(=O)N1CCCC1C(=O)NCc1ccccc1Cl (stereo not drawn)	5.8	-5.2	-4.2	8.2	7.2	5.9	.
Cc1cc(/C=N/NC(N)=S)c(C)n1-c1ccc(Cl)c(Cl)c1	-23.4	-46.8	-0.6	-5.4	8.8	-16.1	.
COc1ccc(NC(=O)Nc2cc3oc4ccccc4c3cc2OC)cc1	3.7	16.8	-0.8	20.3	19.9	7.2	.
O=C(CSc1nnc(C2CC2)n1Cc1ccccc1)N1CCNC1=O	10.2	2.7	3.7	-2.6	0.5	.	.
Cc1ccc(-c2nc3c(c(=O)c4ccccc4n3C)c(=O)n2Cc2ccco2)cc1	53.0*	6.2	-2.7	29.6	5.6	28.2	45.8*
CCCCCc1ccc(CC(=O)N2CCOCC2)cc1	14.2	7.0	0.4	-5.5	11.7	-2.1	.
O=C(CCOc1ccccc1)Nc1ccnn1C1CCN(C(=O)CCC(F)(F)F)CC1	-2.6	-9.7	1.2	15.7	1.9	3.1	.
Cc1ccc(S(=O)(=O)N2CCCCC2)cc1NC(=O)COC(=O)Cc1cccc(C(F)(F)F)c1	-11.4	-5.4	0.1	-0.1	2.2	-7.5	.
CCCOc1cccc(C(=O)N/N=C/c2coc3ccccc3c2=O)c1	55.5*	16.8	-3.2	4.9	18.3	.	47.2*
Cc1cccc(C(=O)Oc2cccc3c(O)cccc23)c1	69.4*	-13.6	2.8	20.5	-0.4	8.8	51.5*
CCc1ccc(-n2c(=S)sc3c(=O)[nH]c(SCC(=O)NC4CCCCC4)nc32)cc1	.	.	-1.8	.	.	.	.
COc1ccc(/C=N/Nc2nccnc2Cl)c(OC)c1	21.6	12.9	-0.4	-10.1	18.2	-5.9	.
O=C(NCc1cccnc1)/C(=C\c1ccc(-c2ccc(Br)cc2)o1)S(=O)(=O)c1ccccc1	51.5*	14.5	0.1	34.8	38.6	-5.7	63.3*
Cc1nc(C(=O)O)cc([N+](=O)[O-])c1C	.	.	-3.0	.	.	.	.
CCCNC(=S)Nc1cc2oc3ccccc3c2cc1OC	51.9*	-9.7	1.5	29.1	27.5	-4.5	52.1*
CC(C)(C)C(=O)Nc1ccc(/C=C/C(=O)c2ccco2)cc1	51.5*	4.3	-0.5	37.0	37.8	7.2	44.7*
Cc1sc(NC(=O)c2cccs2)c(C(N)=O)c1C	50.8*	-13.5	2.4	22.1	21.1	-14.5	67.3*
COc1cc(/C=C/[N+](=O)[O-])ccc1OC(=O)c1cc2ccccc2oc1=O	79.6*	106.3*	-1.7	24.8	20.8	0.9	73.4*
Cn1ccsc1=NC(=O)c1cccc(C#N)c1	5.9	25.9	-1.6	-1.3	12.6	-13.5	.
CCOc1cc(/C=C2\COc3ccccc3C2=O)ccc1OCC(=O)N(C)C	54.4*	-86.6	-1.0	33.8	29.6	4.1	52.9*
COc1ccc(N=CC2=C(Nc3ccc(OC)cc3)c3c(C)nn(-c4ccccn4)c3CC2)cc1	51.4*	.	.	17.2	19.9	.	52.2*
COc1ccc(OC)c(-c2csc(NC(=O)Cc3ccccc3F)n2)c1	51.0*	-31.0	3.9	12.7	14.7	0.5	46.4*
Cn1c(=O)c(C(=O)NCc2ccc(F)cc2)c(O)c2ccccc21	41.2	-3.1	1.1	9.1	4.2	12.8	.

Compound activity as filed in PubChem BioAssay.
